M1 ag parental: counter-screen for M1 agonists: effect in parental CHO-K1 cells. Fluo-8 calcium fluorescence; scaled to maximal ATP response, vehicle zero. activation, % at 3 µM. 0.48% of 360,000 active; in the data active means activation above about 15%;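 further: untransfected CHO-K1 host cells lacking M1 receptor as counterscreen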
M1 PAM parental: nonselective calcium activators in parental CHO-K1 cells, primary screen, counter-screen for M1 PAM project, cell-based, Fluo-8 calcium fluorescence, full deck, 1536-well; 0.02% of 360,000 active; AID 602247, 2012; activation, % at 3 µM; ATP EC20; 0% at ATP EC20, 100% at ATP max;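 active means activation above the run cutoff, the mean activation of all test compounds plus 3 SD, cut at about 40% in these data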;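 further: peak over basal fluorescence ratio in a 140 s read after ATP addition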
CHRM1 agonist: human M1 muscarinic receptor agonists, primary screen, Fluo-8 calcium fluorescence, CHO-K1 cells, HTS; 0.33% of 360,000 active; AID 588814, 2011; activation, % at 3 µM; CHO-K1 hM1, agonist mode; 0% DMSO, 100% acetylcholine EC100; Muscarinic acetylcholine receptor M1 (Homo sapiens), P11229;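 active means activation above the run's mean compound activation plus 3 SD, cut at about 16% in these data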;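 further: peak over basal fluorescence ratio within a 140 s kinetic read after compound addition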
Target sequence (P11229 whole entry, looked up): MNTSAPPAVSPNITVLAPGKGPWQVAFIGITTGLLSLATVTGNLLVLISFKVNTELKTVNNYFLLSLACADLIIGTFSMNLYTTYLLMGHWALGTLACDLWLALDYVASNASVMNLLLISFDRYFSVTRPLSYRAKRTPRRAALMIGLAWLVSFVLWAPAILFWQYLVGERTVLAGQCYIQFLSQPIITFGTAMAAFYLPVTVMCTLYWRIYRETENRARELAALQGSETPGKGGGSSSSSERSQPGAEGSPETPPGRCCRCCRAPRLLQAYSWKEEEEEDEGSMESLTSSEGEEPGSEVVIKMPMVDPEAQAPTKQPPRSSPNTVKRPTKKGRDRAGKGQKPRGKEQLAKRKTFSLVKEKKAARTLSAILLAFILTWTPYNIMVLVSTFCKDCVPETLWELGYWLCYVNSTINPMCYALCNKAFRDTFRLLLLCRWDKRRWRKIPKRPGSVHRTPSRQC
CHRM1 antagonist: human M1 muscarinic receptor antagonists, primary screen, CHO-K1 cells, Fluo-8 calcium fluorescence, 1536-well | Muscarinic acetylcholine receptor M1 (Homo sapiens), P11229 | CHO-K1 hM1, ACh EC80 antagonist | inhibition, % at 3 µM | 1.3% of 360,000 active;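 active means percent inhibition above its own plate's cutoff, namely the mean of that plate's compound wells plus 3 SD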;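 further: peak over basal fluorescence ratio during 140 s after agonist addition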
CHO-K1 Ca antag: nonselective inhibitor or artifact in parental CHO-K1 cells | ATP-induced calcium, Fluo-8 fluorescence | inhibition, % at 3 µM | 0.6% of 360,000 active | AID 602250;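 active means inhibition above a per-plate cutoff, the plate's mean sample inhibition plus 3 SD, cut at about 24% in these data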
CHRM1 PAM: human M1 muscarinic receptor positive allosteric modulators, primary screen, CHO-K1 cells, Fluo-8 calcium fluorescence, 1536-well; CHO-K1 hM1, ACh EC20; 0% = ACh EC20, 100% = maximal ACh; 0.088% of 360,000 active; Muscarinic acetylcholine receptor M1 (Homo sapiens), P11229; activation, % at 3 µM; in the data active means activation above about 19%, passing the limit was not always enough
Large screens that a line does not name were inactive. Hits are enriched below; roughly 2.3% of the tested compounds scored in any of these assays.

O=S1(=O)CCC(NC(=S)Nc2ccc3ccccc3c2)C1 (stereo not drawn)	none
CCOc1ccc(NS(=O)(=O)c2ccc(C(=O)NCC(c3ccco3)N(C)C)cc2)cc1 (stereo not drawn)	none
CN(C)Cc1csc(NC(=O)Nc2ccccc2C(C)(C)C)n1	none
O=C1NC[C@H](CCCCN2C[C@H](Cc3ccccc3)N(CCc3ccc(O)cc3)C(=O)C2=O)N(CC2CCCCC2)C1=O	none (no result: CHRM1 agonist, CHRM1 antagonist, CHRM1 PAM)
CC(C)C(=O)NC(=S)Nc1ccc(S(=O)(=O)Nc2nccs2)cc1	M1 ag parental 16
COc1cccc(CNC(=O)CCCNS(=O)(=O)c2cccs2)c1	CHO-K1 Ca antag 41.5
Cc1ccc(OCCn2cncn2)c([N+](=O)[O-])c1	M1 ag parental 19.1
OCCN(CC#CC(O)(c1ccccc1)c1cccc(F)c1)CCO (stereo not drawn)	none
O=S(=O)(Cc1ccccc1)C(c1ccccc1)S(=O)(=O)Cc1ccccc1	none
CC(=O)c1ccccc1OCCOc1ccccc1C(C)=O	CHRM1 antagonist 39
O=C(COc1ccc(S(=O)(=O)NC2CCCCC2)cc1)N1CCN(c2cccc(Cl)c2)CC1	CHRM1 antagonist 26
C[C@H](CO)N1C[C@H](C)[C@@H](CN(C)S(=O)(=O)c2ccccc2)Oc2c(NS(=O)(=O)c3ccccc3)cccc2C1=O	none
CC(C)CC1NC(=O)c2cc3ccccc3cc2-n2c1nc1ccc(F)cc1c2=O (stereo not drawn)	none
CCc1nc2ccc(C(=O)N(C)Cc3ccco3)cn2c1N(CC)C(=O)NCCc1ccccc1	none
C#Cc1ccc(NC(=O)C2(C)CCN2C(=O)Cc2ccc(C(C)C)cc2)cc1 (stereo not drawn)	none
NC(=O)c1ccsc1NC(=O)CN1CCN(S(=O)(=O)c2ccccc2C(F)(F)F)CC1	M1 ag parental 16
CCc1nc(SCC(=O)c2cccs2)c2oc3ccccc3c2n1	CHO-K1 Ca antag 26
CN1C2CCC1CC(NC(=O)CSc1ccc(Cl)cc1)C2 (stereo not drawn)	CHRM1 antagonist 53.0
COC(=O)C1=C(C)OC(N)=C(C#N)C1c1cc2cc(C)ccc2nc1Cl (stereo not drawn)	CHRM1 agonist 23.8
COc1cc(CNCCNC(=O)c2nonc2N)ccc1OCc1ccc(Cl)cc1	M1 ag parental 17
O=C(c1ccc(-c2nc3ccccc3s2)o1)N1CCN(c2ccccc2O)CC1	CHO-K1 Ca antag 30
CC1=CC(C)(C)N(C(=O)CNC2CCCC2)c2cc(C)ccc21	CHRM1 antagonist 99.3
Cc1ccc2c(c1)NC(=O)C(CC(=O)NCCCN1CCCCC1C)O2 (stereo not drawn)	none
C[C@H]1CN([C@@H](C)CO)C(=O)c2cc(Br)cnc2O[C@H]1CN(C)Cc1ccc(Oc2ccccc2)cc1	none
CN(C)c1ccc(/C=C(\C#N)C(=O)Nc2nc3c(s2)CCN(Cc2ccccc2)C3)cc1	CHRM1 agonist 20.9, CHRM1 antagonist 34.7
CC(=O)c1ccc(OCCCC(=O)NCC(c2ccco2)N(C)C)cc1 (stereo not drawn)	CHO-K1 Ca antag 25
CC1CC(C)CN(c2nc3c(c(=O)[nH]c(=O)n3C)n2CCCSc2nc3ccccc3s2)C1 (stereo not drawn)	none
COc1ccc(NC(=O)c2oc3ccc(S(=O)(=O)N4CCC5(CC4)OCCO5)cc3c2C)cc1	CHRM1 antagonist 34
COc1ccc(CNS(=O)(=O)c2c(C(=O)N3CCCCCC3)c(C)n(C)c2C)cc1	CHO-K1 Ca antag 26
CCc1ccccc1-n1nnnc1SCC(=O)Nc1cc(C)on1	none
O=C1NC[C@H](Cc2ccccc2)N(C[C@@H]2CCCN2C[C@H](Cc2ccccc2)N2C[C@H](Cc3ccccc3)N(CCc3ccccc3)C(=O)C2=O)C1=O	none
CCOC(=O)[C@]12CCC=C1N(Cc1cccc3ccccc13)C(=O)[C@H](CC(=O)NCCCOC)C2	none (no result: CHRM1 agonist, CHRM1 antagonist, CHRM1 PAM)
CCNCCC(=O)N1c2ccccc2Sc2ccc(C(F)(F)F)cc21	CHRM1 antagonist 100
COc1ccccc1Cn1c(=S)[nH]c2cc(C(=O)N3CCC(C(N)=O)CC3)ccc2c1=O	none
O=C(O)c1ccc(-c2nc3ccccc3s2)o1	none
CCC(Oc1ccccc1)C(=O)Nc1ccc(S(=O)(=O)Nc2cc(C)on2)cc1 (stereo not drawn)	CHRM1 PAM 29
CS(=O)(=O)N(CC(=O)NC1CCCC1)c1ccc2c(c1)OCCO2	CHRM1 antagonist 35
Cc1nc2nc(SCC(=O)NCCCN3CCCCCC3)nn2c(C)c1Cc1ccccc1	CHRM1 antagonist 77.4
Cc1ccc(NC(=O)N(C2=NCC(C)S2)c2ccccc2)cc1 (stereo not drawn)	none
COC(=O)C1=C(C)NC2=C(C(=O)CCC2)C1c1ccc(-c2ccsc2C(=O)OC)o1 (stereo not drawn)	CHRM1 agonist 25
Cn1c(=O)c2c(ncn2CC(=O)OCC(=O)c2ccc(Br)cc2)n(C)c1=O	none
CCc1ccc(NC(=O)c2cc(S(=O)(=O)N3CCCC3)c[nH]2)cc1	none
CC(Oc1ccc(Br)cc1)C(=O)Nc1nnc(C2CC2)s1 (stereo not drawn)	CHRM1 agonist 17.8
CC1(C)ON=C(c2cccc(F)c2)NC1=O	none
O=C(CN1CCCC1)N1c2ccccc2Sc2ccc(Cl)cc21	CHRM1 antagonist 99
COc1ccc(C2CCc3cc4c(cc3C2=NOC(C)=O)OCO4)cc1OC (stereo not drawn)	none
CC(=O)Cc1c(C(=O)O)c(C)nn1-c1ccccc1	CHO-K1 Ca antag 26
COCCCNC(=S)Nc1cc(C)c(C)cc1C	CHRM1 antagonist 62
CSc1ccc(Cn2nnc(C(=O)NCc3ccccc3)c2N)cc1	M1 ag parental 19.0, CHRM1 agonist 33.7
CCCNC(=O)C1(C)CCN(Cc2ccc(OC)c3ccccc23)C1 (stereo not drawn)	none
CC(=C/c1ccccc1)/C=N/n1c(-c2ccncc2)n[nH]c1=S	CHRM1 agonist 29.6
CC(C)CCNC(=O)CN(CC1CCCO1)C(=O)CCC(=O)Nc1nccs1 (stereo not drawn)	CHRM1 PAM 20
N[C@@H](C(=O)N[C@@H]1C(=O)N2C(C(=O)O)=C(Cl)CS[C@H]12)c1ccccc1	CHRM1 agonist 17.7
COCc1ccc(C(=O)N(C)C2CCCN(Cc3ccccc3F)C2)o1 (stereo not drawn)	CHRM1 antagonist 89.6
COc1ccc(Nc2nc(N)nc(CN3CCC(Cc4ccccc4)CC3)n2)cc1	CHRM1 antagonist 33.1
CCCCC(=O)N(C)c1c(CC)nc2c(OCC(=O)N(C)C)cccn12	none
COc1ccc([C@H]2C[C@@H](O)[C@H](n3cc(-c4ccc(F)cc4)nn3)CN2C(=O)C2CCCCC2)cc1	none
